Experimental data taken from PubChem BioAssay AID1347420 (Sanford-Burnham Center for Chemical Genomics, 2020).
Among all 1,300 compounds or so, about 980 (75%) were called active. About 4% were inconclusive and are not listed. The list shows a part of the results.

These compounds were tested against Sulfhydryl oxidase 1 (Homo sapiens) (UniProt O00391) (assay: QSOX1 enzyme inhibitors, primary screen, biochemical, HyperBlu H2O2 luminescence, HTS (AID 1347420; further: values above 100% were filed as inconclusive)). Conditions: recombinant QSOX1, HyperBlu H2O2 luminescence, at 12.5 µM, active compounds read high; active = any value above zero unless noted.
Sequence of Sulfhydryl oxidase 1 (Homo sapiens) (O00391 whole entry, looked up): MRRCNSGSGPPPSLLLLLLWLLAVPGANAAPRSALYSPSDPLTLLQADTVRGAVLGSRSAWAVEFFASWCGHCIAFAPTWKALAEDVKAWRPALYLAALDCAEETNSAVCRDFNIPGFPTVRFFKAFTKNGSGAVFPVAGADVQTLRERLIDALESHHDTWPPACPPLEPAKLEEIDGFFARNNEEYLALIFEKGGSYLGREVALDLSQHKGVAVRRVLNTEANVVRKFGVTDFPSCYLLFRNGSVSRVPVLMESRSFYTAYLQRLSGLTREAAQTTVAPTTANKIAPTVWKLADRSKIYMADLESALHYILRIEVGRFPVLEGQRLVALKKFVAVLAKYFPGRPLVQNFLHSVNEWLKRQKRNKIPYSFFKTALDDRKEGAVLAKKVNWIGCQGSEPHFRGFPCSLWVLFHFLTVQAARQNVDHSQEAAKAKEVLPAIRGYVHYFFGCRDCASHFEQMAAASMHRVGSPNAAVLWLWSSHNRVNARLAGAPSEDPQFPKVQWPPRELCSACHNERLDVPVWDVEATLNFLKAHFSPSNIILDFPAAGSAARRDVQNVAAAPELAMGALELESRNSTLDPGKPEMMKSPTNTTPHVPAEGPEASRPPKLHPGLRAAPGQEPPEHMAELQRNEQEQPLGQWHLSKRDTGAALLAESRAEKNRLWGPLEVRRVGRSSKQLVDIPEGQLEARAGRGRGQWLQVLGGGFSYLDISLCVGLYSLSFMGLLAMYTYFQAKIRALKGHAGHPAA

SMILES | inhibition
C=CCN1CC[C@]23c4c5ccc(O)c4O[C@H]2/C(=N/NC(=O)c2ccccc2)CC[C@@]3(O)[C@H]1C5 | 24.9% [setting not given] (active)
NC(=O)CN1CC(O)CC1=O (stereo not given) | 15.4% [setting not given] (active)
Cc1nccc2c1[nH]c1ccccc12 | 8.6% [setting not given] (active)
Clc1ccc(N2CC3CCC(C2)N3)nn1 | 25.6% (active)
CN1C2CCC1CC(OC(=O)c1cc(Cl)cc(Cl)c1)C2 (stereo not given) | 5.4% (active)
C[C@]12N[C@H](Cc3ccccc31)c1ccccc12 | -13.1% [setting not given] (inactive)
CCOC(=O)c1ncn2c1[C@@H]1CCCN1C(=O)c1cc(OC)ccc1-2 | 13.3% (active)
NC(C(=O)O)c1cc(=O)[nH]o1 (stereo not given) | 4.7% (active)
O=[N+]([O-])c1ccc2nc(N3CCNCC3)ccc2c1 | 15.5% (active)
O=C(O)[C@@H]1CCN1 | 18.9% (active)
CC(N)c1cccc(Cl)c1Cl (stereo not given) | -1% (inactive)
C[C@@H]1O[C@@H](O[C@H]2C[C@@H](O)[C@]3(CO)[C@H]4[C@H](O)C[C@]5(C)[C@@H](C6=CC(=O)OC6)CC[C@]5(O)[C@@H]4CC[C@]3(O)C2)[C@H](O)[C@H](O)[C@H]1O | 2.5% [setting not given] (active)
C=CCN1C[C@@H](C)N([C@H](c2ccc(C(=O)N(CC)CC)cc2)c2cccc(OC)c2)C[C@@H]1C | 7.5% (active)
Cc1c2ccncc2c(C)c2c1[nH]c1ccccc12 | 78.9% [setting not given] (active)
C=CCN1CCC23c4c5ccc(O)c4O[C@H]2C(=O)CC[C@@]3(O)C1C5 (stereo not given in full) | 19.6% [setting not given] (active)
O=[N+]([O-])c1cc(O)c(O)c([N+](=O)[O-])c1 | 84.7% (active)
CCn1cnc2c(Nc3cccc(Cl)c3)nc(N[C@@H]3CCCC[C@@H]3N)nc21 | 10.8% (active)
NCC(CC(=O)O)c1ccc(Cl)cc1 (stereo not given) | 0% [setting not given] (inactive)
C[C@@H]1O[C@@H](O[C@H]2C[C@@H](O)[C@]3(CO)[C@@H]4C(CC[C@]3(O)C2)[C@@]2(O)CC[C@H](C3COC(=O)C3)[C@@]2(C)C[C@H]4O)[C@H](O)[C@H](O)[C@H]1O (stereo not given in full) | 24.8% (active)
CN(N=O)c1cc(O)ccc1O | 56% (active)
CC(CCc1ccccc1)NC(C)C(O)c1ccc(O)cc1 (stereo not given) | 28.5% (active)
O=C(Cc1ccc(Cl)c(Cl)c1)N1CCCCC1CN1CCCC1 (stereo not given) | 2.1% (active)
C=CCN1CC[C@]23CCCCC2[C@H]1Cc1ccc(O)cc13 (stereo not given in full) | 6% [setting not given] (active)
COc1ccc2c(c1OC)C(=O)O[C@H]2[C@@H]1c2cc3c(cc2CCN1C)OCO3 | 12.6% (active)
CC(C)(C)NCC(O)c1ccccc1Cl (stereo not given) | 6.8% (active)
O=C(O)CCCc1ccc(N(CCCl)CCCl)cc1 | 18% [setting not given] (active)
COc1ccc(OC)c(C(O)C(C)N)c1 (stereo not given) | 10.6% [setting not given] (active)
O=C1CCCN1CC#CCN1CCCC1 | 12.7% [setting not given] (active)

SMILES | inhibition
COC(=O)[C@@H](N)CCCN=C(N)N[N+](=O)[O-] | -8.2% (inactive)
CN1CCc2cc(O)cc3c2[C@H]1Cc1ccc(O)c(O)c1-3 | 94% (active)
N=C(N)c1ccc(CS(=O)(=O)F)cc1 | 7.2% (active)
NCCc1c[nH]c2ccc(O)cc12 | 80.8% (active)
O=C(O)Cc1cnc[nH]1 | 5.5% (active)
CC(NC(C)(C)C)C(=O)c1cccc(Cl)c1 (stereo not given) | 0.2% [setting not given] (active)
NCC(O)c1cc(O)c(O)cc1F (stereo not given) | 72.8% (active)
CCCCC/C=C\C/C=C\C/C=C\C/C=C\CCCC(=O)NCC(=O)O | 3.4% (active)
COc1ccc2[nH]c3c(c2c1)CCNC3 | 40.5% (active)
C=C(C)[C@H]1CN[C@H](C(=O)O)[C@H]1CC(=O)O | 5.8% (active)
CC(Cc1ccc(O)cc1)NCC(O)c1cc(O)cc(O)c1 (stereo not given) | 15% [setting not given] (active)
NCC1(CC(=O)O)CCCCC1 | 4.2% [setting not given] (active)
CC[C@@H](CO)NC(=O)[C@@H]1C=C2c3cccc4[nH]cc(c34)C[C@H]2N(C)C1 | 24.7% [setting not given] (active)
CC(C)Oc1cccnc1N(C)C1CCN(Cc2ccccc2)CC1 | 7% (active)
NC(N)=NOCC[C@H](N)C(=O)O | -0.8% [setting not given] (inactive)
Cn1c(CCCC(=O)O)nc2cc(N(CCCl)CCCl)ccc21 | 87% (active)
NNC(N)=O | 13% (active)
c1ccc(C2CC2)c(OCC2=NCCN2)c1 | 21.8% (active)
CCCn1c(=O)c2[nH]c(C3CCCC3)nc2n(CCCOC(=O)c2ccc(S(=O)(=O)F)cc2)c1=O | 10.4% (active)
CO[C@H]1CC=C2CCN3CCC4=C(CC(=O)OC4)[C@]23C1 | 0.7% (active)
CCCCCCC(C)(C)c1ccc([C@@H]2C[C@H](O)CC[C@H]2CCCO)c(O)c1 | 3.2% [setting not given] (active)
NC(N)=Nc1ccc2[nH]c3c(c2c1)C[C@@]1(O)[C@H]2Cc4ccc(O)c5c4[C@@]1(CCN2CC1CC1)[C@H]3O5 | 18.5% [setting not given] (active)
Cn1cnc(CCN)c1 | 10.9% (active)
NC(=NCCC[C@H](N)C(=O)O)N[N+](=O)[O-] | 7.4% (active)
CNc1ccc2oc(C[C@H]3O[C@@]4(CC[C@H]3C)O[C@H]([C@H](C)C(=O)c3ccc[nH]3)[C@H](C)C[C@H]4C)nc2c1C(=O)O | 30.5% [setting not given] (active)
NC(CCP(=O)(O)O)C(=O)O (stereo not given) | 12.3% (active)
NC(Cn1oc(=O)[nH]c1=O)C(=O)O (stereo not given) | -10.8% (inactive)
